Assay outcomes deposited in PubChem BioAssay by National Center for Advancing Translational Sciences (NCATS).
D3 antag – blocks the human D3 dopamine receptor. D3R cells, DiscoveRx beta-arrestin luminescence, antagonist mode; hits give low values. max response, negative = inhibition, %. actives 2.5% (n = 360,000). AID 652054; in the data active means max response below about -50%; inconclusive means no clear call, values can overlap the other calls; further: on the % scale 0 is the no-effect control and ±100 the full control effect
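Cells plated overnight at 1500 cells/well, then exposed to library compounds with dopamine controls for 90 minutes at 37 degrees C. DiscoveRx reagent added for 30–60 minutes at room temperature; luminescence read, quantitative HTS format.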
D1 potentiator – potentiators of human D1 dopamine receptor. potentiation, % at 10 µM. AID 504651. P21728. actives 0.036% (n = 360,000). HEK293 TREx D1 cells, calcium flux, dopamine EC20 potentiation; in the data active means potentiation above about 30%; further: 0% is about no effect
Target sequence (P21728 whole entry, looked up): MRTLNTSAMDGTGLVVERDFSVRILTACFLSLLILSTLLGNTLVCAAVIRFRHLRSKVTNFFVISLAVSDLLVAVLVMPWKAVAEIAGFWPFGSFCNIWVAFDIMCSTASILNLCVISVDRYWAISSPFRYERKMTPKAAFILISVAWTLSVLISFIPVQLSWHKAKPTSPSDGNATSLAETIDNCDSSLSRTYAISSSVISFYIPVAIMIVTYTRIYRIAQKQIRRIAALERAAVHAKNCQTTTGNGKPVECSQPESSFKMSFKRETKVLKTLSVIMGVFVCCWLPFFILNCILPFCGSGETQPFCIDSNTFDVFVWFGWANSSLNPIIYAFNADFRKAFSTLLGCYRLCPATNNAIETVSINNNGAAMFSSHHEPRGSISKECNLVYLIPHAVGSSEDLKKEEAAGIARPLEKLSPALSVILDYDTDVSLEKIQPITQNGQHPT
D3 ag – activates the human D3 dopamine receptor; P35462; D3R DiscoveRx beta-arrestin cells, luminescence, 90 min; max activation, %; actives 0.58% (n = 410,000); in the data active means max activation above about 30%; further: 0% is about no effect
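Agonist mode: compounds and dopamine controls were applied to plated cells for 90 min at 37 degrees C after an overnight attachment at 1500 cells/well. Luminescent read-out followed 30 - 60 minutes at room temperature with DiscoveRx detection reagent.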
D1 agonist – activates the human D1 dopamine receptor. P21728. HEK293 T-REx D1 cells, calcium flux, agonist mode. activation, % at 2 µM. actives 1% (n = 360,000). AID 504660; in the data active means activation above about 30%; further: 0% is about no effect
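Agonism was scored from calcium flux recorded over 180 s (1 read/s) after pintool compound addition, following a 10-cycle baseline. Cells were inducible force-coupled HEK293 TREx D1, plated overnight at 30 C and loaded with no-wash calcium dye.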
D1 antag – antagonists of human D1 dopamine receptor; HEK293 TREx D1 cells, calcium flux, dopamine EC80; hits give low values; activity change, negative = inhibition, % at 10 µM; actives 3.2% (n = 360,000); AID 504652; in the data active means activity change below about -30%; further: on the % scale 0 is the no-effect control and ±100 the full control effect
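Cells carrying a force-coupled, tetracycline-inducible human D1 receptor report calcium flux. Each well gets a 10 s baseline, compound with 180 s monitoring, then an EC80 dopamine stimulus with a second 180 s kinetic read.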
Starred values were filed as active, the others as inactive; ? = inconclusive; · = no result shown; ! = not confirmed by another sample. In the library only some 6% were active in any assay of this set; here they are far more common.

SMILES | D3 antag | D1 potentiator | D3 ag | D1 agonist | D1 antag
CC(NC(=O)C1CCC(CNS(=O)(=O)c2ccccc2)CC1)c1ccccc1 (centres undefined) | 6 | -8 | -4 | 11 | -41*
Cc1c(Cl)cccc1NC(=O)CSc1nc(=O)n(Cc2ccco2)c2c1CCC2 | · | -1 | -2 | 0 | ·
CCN(CC)CCNC(=O)c1ccc(N)cc1 | 7 | -3 | -15 | 0 | 11
O=C(c1ccc(CN2CCc3ccccc3C2)cc1)N1CCCCC1 | -73* | -7 | -20 | 3 | 11
O=C(CSc1ncnc2c1oc1ccccc12)Nc1nc2ccccc2s1 | 4 | 4 | 9 | -2 | -48*
CCc1ccccc1N(C)C(=O)c1nn(-c2ccc(OC)cc2)c(=O)c2c1c1ccccc1n2C | · | 0 | 13 | 5 | 6
Cc1ccc(NC(=O)CSc2ccc(C(N)=O)cc2[N+](=O)[O-])cc1C | -2 | 1 | 4 | -2 | ·
Cc1ccc(CNC(=O)Cc2c(C)c3cc4c(C)coc4cc3oc2=O)cc1 | · | 0 | 9 | 5 | -5
CCCCNC(=O)CCCN1C(=O)c2ccccc2Sc2ncccc21 | · | -5 | 12 | 2 | -3
CC(C)Cc1ccc([C@H](C)C(=O)O)cc1 | 9 | · | 5 | · | ·
CC(C)NC(=O)Cn1c(=O)nc(-c2ccccc2)c2ccccc21 | · | 1 | 13 | -1 | 0
Cc1ccc(CC(=O)NCCN2CCOCC2)cc1 | -8 | -3 | 58* | 4 | -4
COc1ccc(NC(=S)NCc2cccnc2)cc1OC | -26 | -3 | -5 | 0 | 6
Cc1c(Cl)ccc2sc(N3CCN(C(=O)C(C)C)CC3)nc12 | · | 2 | 2 | 10 | ·
O=C(Cn1ccn(-c2ccc(F)c(F)c2)c(=O)c1=O)c1ccc(F)cc1 | · | 0 | -7 | 0 | 13
Cc1ccc(-n2cccn2)c(CN2CCCC(C(=O)c3ccc4c(c3)OCO4)C2)c1 (centres undefined) | -63* | -5 | -32 | 3 | -1
CCOc1ccc2nc(Nc3nc(CSc4nnnn4-c4ccccc4)cc(=O)[nH]3)nc(C)c2c1 | 21 | -2 | 2 | 1 | 1
CCCNS(=O)(=O)c1ccc(Oc2ncc(C(F)(F)F)cc2Cl)cc1 | -18 | -9 | 1 | 46* | -6
Cn1cnc(S(=O)(=O)N2CCCC(C(=O)NCc3ccc(F)cc3)C2)c1 (centres undefined) | · | 0 | 10 | 0 | 5
Cc1ccc(Cl)cc1Nc1nn2c(=O)c3ccc(C(=O)NC(C)c4ccccc4)cc3nc2s1 (centres undefined) | · | 2 | 1 | 0 | -54*
Cc1ccc(NS(=O)(=O)c2ccc3c(c2)N(C)C(=O)CC(=O)N3C)cc1Cl | · | 0 | -3 | 3 | 6
CCCCOc1ccc(CSC(=N)N)cc1Cl | -11 | 10 | -13 | 65* | 42
CCOC(=O)c1cnc(NCc2ccccc2OC)c2ccccc12 | · | -1 | -1 | 2 | 10
CCC(Sc1nc(C)cc(C)n1)C(=O)Nc1cc(C)on1 (centres undefined) | -53* | 2 | 0 | 1 | 9
CCCNC(=O)CSc1nc2nc(C)c(Cc3ccccc3Cl)c(C)n2n1 | · | 0 | 8 | -1 | 1
SMILES | D3 antag | D1 potentiator | D3 ag | D1 agonist | D1 antag
CS(=O)(=O)N1CCc2cc(C(=O)N3CCN(c4ccccc4)CC3)ccc21 | -7 | -3 | 5 | -1 | -65*!
COc1cccc(CNC(=O)CSc2c3c(nc4ccc(Cl)cc24)CCCC3)c1OC | · | 1 | -4 | 3 | 6
O=C1C2CCCCN2C(=O)N1CCCCN1CCN(c2cccc(C(F)(F)F)c2)CC1 (centres undefined) | -140* | · | -26 | · | ·
CCOC(=O)C1=C(N)Oc2c(c(=O)[nH]c3ccccc23)C1c1ccccc1 (centres undefined) | -9 | -3 | 23 | 3 | -87*
Cc1cccc(Nc2nc(N)c([N+](=O)[O-])c(N3CCN(C)CC3)n2)c1 | -64* | -3 | -32 | 1 | 7
Cn1c(=O)c2cc(S(=O)(=O)N3CCOCC3)ccc2n(C)c1=O | -3 | 5 | -1 | -1 | -31*
N#Cc1c(NC(=O)c2ccccc2)sc2c1CCC2 | -28 | -3 | -4 | 9 | 2
COc1cccc(CNc2ncnc3c2nnn3C)c1 | · | 1 | -2 | 4 | ·
COC(=O)[C@@H]1C[C@@]2(O)[C@@H](O)[C@@H](O)[C@@H](O)C[C@H]2N1CC1CCCCC1 | 0 | 0 | 3 | 13 | -56*
CCCCNC(=S)Nc1ccc([N+](=O)[O-])cc1 | -13 | -6 | -7 | 19 | -33*
Cc1nc2cccnc2n1-c1cccc(C(=O)NCCc2ccc(S(N)(=O)=O)cc2)c1 | · | 0 | -9 | 0 | 8
CCOC(=O)C1C(=O)C=C(/C=C/c2ccc(N(C)C)cc2)CC1c1ccccc1 (centres undefined) | -15 | 8 | 16 | 230* | -24
COc1ccc(OCC(O)CNC(=O)Nc2ccc(C(C)(C)C)cc2)cc1 (centres undefined) | 0 | -11 | -6 | 1 | 2
COc1cccc(CC(=O)N2CCCC(CO)(Cc3ccc(F)cc3F)C2)c1 (centres undefined) | -1 | -5 | -3 | 7 | -47*
Cc1ccc(N(CC(=O)Nc2ccc3c(c2)OCCO3)S(C)(=O)=O)cc1 | -89* | -4 | -12 | 2 | -22
CCOc1ccc2nc(N3CCC(C(=O)NCCCN4CCOCC4)CC3)sc2c1 | -17 | 1 | 5 | 1 | 4
Clc1ccccc1OCCCCN1CCCCC1 | -95* | -6 | -25 | 3 | -19
O=C(O)c1ccc(C(=O)Nc2cccc3cccnc23)cc1 | · | -8 | · | 2 | 3
N#Cc1nc(Nc2ccc(C(F)(F)F)cc2)nc(NC2CCCC2)n1 | · | -6 | · | 8 | -10
CN(C(=O)OCc1ccccc1)C(CC(N)=O)C(=O)O (centres undefined) | -99* | 1 | -12 | 2 | 9
CN(C)c1ccc(/C=C/C=N/Nc2nc(N3CCOCC3)nc(N3CCOCC3)n2)cc1 | 28 | -8 | 6 | -1 | -35*
O=S(=O)(c1ccc(Cl)cc1)c1nc(-c2cccs2)oc1SCc1ccccc1F | · | 0 | 7 | 4 | -3
COc1ccccc1C(O)c1ncc(-c2cccc3ccccc23)[nH]1 (centres undefined) | -57* | · | -17 | · | ·
CN1CCN(C(=O)C2=C[C@H](c3coc4ccccc4c3=O)C[C@H](OCc3ccc(CO)cc3)O2)CC1 | 2 | 34* | 1 | -3 | -20
CCOC(=O)Cc1ccc(Nc2nc(NCc3ccccc3)nc3ccsc23)cc1 | 96 | · | 12 | · | ·
C(=C\c1ccccc1)/CN1CCN(C(c2ccccc2)c2ccccc2)CC1 | -63* | · | · | · | ·
